# From PubChem BioAssay
# Hits are enriched below; roughly 4.1% of the tested compounds scored in any of these assays.
# UHRF1 MBD2 ctr – UHRF1 methyl-DNA binding inhibition. Q96T88. UHRF1 binding to methylated oligo, TR-FRET. inhibition, % at 4.4 µM. 370,000 tested, 0.75% active; in the data active means inhibition above about 21%;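 further: UHRF1 SRA domain binding a hemimethylated CpG hairpin DNA probe; 0% = median of test compound wells and 100% = reference inhibitor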
# MBD2 DNA inh – inhibitors of human MBD2 binding to methylated oligonucleotide; Q9UBB5; TR-FRET; inhibition, % at 4.4 µM; 370,000 tested, 0.31% active; AID 686964; in the data active means inhibition above about 13%
# ABHD5 PLIN5 PPI – blocks binding of human ABHD5 to perilipin-5; Split G. princeps luciferase complementation, luminescence, 4 h; Q00G26+Q8WTS1; inhibition, % at 4 µM; 360,000 tested, 0.78% active;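 active means inhibition above the mean inhibition across every tested compound plus 3 SD, cut at about 22% in these data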;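 further: 0% = DMSO only wells and the 100% control is not disclosed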
# Target sequence (Q00G26 whole entry, looked up): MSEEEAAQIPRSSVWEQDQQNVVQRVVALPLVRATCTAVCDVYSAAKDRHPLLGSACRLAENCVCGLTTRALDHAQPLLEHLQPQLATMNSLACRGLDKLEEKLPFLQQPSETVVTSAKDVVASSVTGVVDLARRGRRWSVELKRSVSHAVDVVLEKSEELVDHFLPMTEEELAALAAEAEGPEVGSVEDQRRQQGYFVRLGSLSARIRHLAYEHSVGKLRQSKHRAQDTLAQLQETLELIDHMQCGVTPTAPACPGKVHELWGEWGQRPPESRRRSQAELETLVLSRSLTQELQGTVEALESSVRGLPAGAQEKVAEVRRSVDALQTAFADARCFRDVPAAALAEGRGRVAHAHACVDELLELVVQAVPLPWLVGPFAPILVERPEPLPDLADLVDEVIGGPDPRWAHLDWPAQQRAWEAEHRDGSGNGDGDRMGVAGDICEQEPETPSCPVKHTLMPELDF
# Target sequence (Q8WTS1 whole entry, looked up): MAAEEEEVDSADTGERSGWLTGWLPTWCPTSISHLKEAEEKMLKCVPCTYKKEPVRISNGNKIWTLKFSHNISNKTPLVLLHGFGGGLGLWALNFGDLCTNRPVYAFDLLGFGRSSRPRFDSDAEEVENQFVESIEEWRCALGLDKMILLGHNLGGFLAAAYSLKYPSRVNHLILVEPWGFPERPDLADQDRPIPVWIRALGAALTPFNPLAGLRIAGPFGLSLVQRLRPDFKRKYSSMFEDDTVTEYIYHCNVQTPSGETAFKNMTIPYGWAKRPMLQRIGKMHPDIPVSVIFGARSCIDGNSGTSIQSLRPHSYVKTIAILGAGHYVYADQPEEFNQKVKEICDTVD
# PRMT1 FP inh – inhibitors of human PRMT1; recombinant PRMT1, activity-based probe fluorescence polarization; 370,000 tested, 1.3% active; inhibition, % at 2.79 µM; Q99873;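 active means inhibition above about 21% made by adding two undisclosed values, limit read from the data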
# LEDGF integ inh – blocks HIV-1 LEDGF/p75-dependent DNA integration | TR-FRET IN-LEDGF/p75 DNA integration, Eu/Cy5 | inhibition, % at 3.7 µM | 370,000 tested, 0.64% active;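 active means inhibition above the screen-wide mean plus 3 SD, cut at about 13% in these data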;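 further: signal is the Cy5 over europium emission ratio at 671 and 618 nm; 0% = plate median of compound wells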
# rCAG binder – binds r(CAG) RNA repeats; AID 651821; inhibition, % at 3 µM; r(CAG) RNA repeat, TO-PRO-1 dye displacement fluorescence; 370,000 tested, 1.3% active;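 active means inhibition above the plate cutoff, the mean of all test compounds on that plate plus 3 SD, cut at about 35% in these data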;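 further: 0% = DMSO alone and 100% = 100 µM mitoxantrone as full dye displacement; higher means more dye released from RNA so lower well fluorescence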
# An asterisk follows results filed as active; x = no result given; + = active, no number.
SMILES,UHRF1 MBD2 ctr,MBD2 DNA inh,ABHD5 PLIN5 PPI,PRMT1 FP inh,LEDGF integ inh,rCAG binder
O=C(NCCCc1ccccc1)[C@H](Cc1ccccc1)NC1(C(=O)NCCc2c[nH]c3ccccc23)CCOCC1,0,2,x,-2,3,x
C[C@@H]1CN([C@@H](C)CO)C(=O)CCCn2cc(nn2)CO[C@H]1CN(C)C(=O)Cc1ccccc1,4,-3,x,3,1,-2
CCC(C)(C)n1nnnc1C(c1cc2cc(C)ccc2[nH]c1=O)N1CCCc2ccccc21 (configuration not stated),1,-2,-13,30*,-3,5
C#CCOCCOCCOCCNc1nc(N2CCN(C(=O)[C@H](CO)n3cc([C@@H](N)C(C)C)nn3)CC2)nc(N2CCN(C(=O)[C@H](CCC(=O)O)n3cc([C@@H](N)CCCCN)nn3)CC2)n1,4,1,2,-4,4,4
Cc1ccc(N=Cc2ccc(O)cc2O)cc1F,-2,-9,5,4,37*,21
CCCCOc1ccc(C(=O)NC2CCCCN(C)C2=O)cc1 (configuration not stated),-1,0,x,-5,0,2
COc1ccc(-c2cc(=Nc3c(C)n(C)n(-c4ccccc4)c3=O)c3ccccc3o2)cc1,-15,6,-4,2,0,-8
O=C(COC(=O)/C=C/c1cccc(C(F)(F)F)c1)NC(=O)NCc1ccco1,0,-6,-2,-2,4,2
Cc1cccc(C(=O)Nc2c(-c3ccccc3)nc3ncccn23)c1,-1,2,x,1,1,7
CCN(CC1COc2ccccc2O1)S(=O)(=O)c1ccc(C)cc1 (configuration not stated),26*,9,-4,1,4,-1
CCC(C)n1c(-c2cccc(S(=O)(=O)N(CC)CC)c2)n[nH]c1=S (configuration not stated),1,-3,-4,0,-3,2
c1ccc(C[n+]2csc3ccccc32)cc1,-2,-2,14,84*,1,1
COc1ccc2nc(NN=Cc3cccc(C)n3)cc(C)c2c1,-3,3,x,5,-3,3
O=C(O)c1c2c(nc3ccccc13)/C(=C/c1ccc(O)cc1)CC2,37*,11,7,12,10,5
COc1cccc(C2CC=C(C(=O)O)CN2S(=O)(=O)c2ccc(C)cc2)c1 (configuration not stated),0,4,x,3,0,10
N#CCc1c(C#N)c(N)nc(N2CCCC(CO)C2)c1C#N (configuration not stated),-2,1,6,23*,1,2
CC1=NN(C(C#N)c2ccccc2O)C(C)(C)C1 (configuration not stated),30*,2,4,-5,6,0
CC(C)(C)NC(=S)N/N=C/c1c(Cl)cccc1Cl,36*,0,-2,-3,3,4
CN(Cc1ccccc1)C(=O)c1cccc(NC(=O)Cc2ccc(NC(=O)C3CCCN(S(=O)(=O)c4cccc([N+](=O)[O-])c4)C3)cc2)c1 (configuration not stated),0,10,x,2,3,18
Cc1ccc(-n2c(SC/C=C/c3ccccc3)nnc2-c2ccco2)cc1,0,0,x,-2,2,0
N#Cc1cc(-c2ccccc2)nn1-c1ccccc1,0,-2,2,23*,-1,-1
COCCCNc1c2c3c(cccc3[nH]c1=O)C(=O)c1ccccc1-2,-150,-47,6,+,1,-82
Cn1cccc1C(=O)N1CCN(S(=O)(=O)c2ccc(Cl)s2)CC1,0,3,x,-1,1,2
COc1cc(C(=O)OCC(=O)Nc2c(C)n(C)n(-c3ccccc3)c2=O)c([N+](=O)[O-])cc1OC,32*,2,0,-2,6,-2
CC(C)C1OC2(C)OC(=N)C1(C#N)C(C#N)(C#N)C2c1ccccc1 (configuration not stated),4,-3,3,25*,0,1
SMILES,UHRF1 MBD2 ctr,MBD2 DNA inh,ABHD5 PLIN5 PPI,PRMT1 FP inh,LEDGF integ inh,rCAG binder
C[C@@H]1CN([C@@H](C)CO)S(=O)(=O)c2ccc(C#CC3CCCCC3)cc2O[C@@H]1CN(C)Cc1cccnc1,24*,11,2,0,2,6
CC(=O)C1=C(C)N(Cc2ccc(Br)cc2)C(=S)NC1c1ccc(F)cc1 (configuration not stated),6,1,x,5,2,3
COC(=O)c1sc2nc(-c3ccccc3)c3c(c2c1N)CCCC3,-3,-4,3,-1,-1,-1
Cc1ccc(NS(=O)(=O)c2ccc(-c3cnc(C4CC4)o3)cc2)cc1,1,-4,-1,4,-2,5
Nc1[nH]c(C(=O)c2ccccc2)c(-c2ccc3ccccc3c2)c1C(=O)NCc1ccc(F)cc1,0,1,x,3,1,10
Cc1cc(=O)oc(C)c1C(=O)NNC(=O)C1(C)CC1Br (configuration not stated),0,-7,8,-4,4,1
COc1ccccc1NS(=O)(=O)c1cccc(NC(=O)c2sc3ccccc3c2Cl)c1,26*,-1,-4,1,-2,16
CCOc1ccc(-n2c(COc3ccc(Cl)cc3)nnc2SCC(=O)Nc2ccc(OCc3ccccc3)cc2)cc1,2,3,x,-4,1,8
C#CCN1CC(N(C)CCOC(=O)c2ccc(OC)c(OC)c2)CS1(=O)=O (configuration not stated),-1,-3,x,-6,-1,0
Cc1ccc(CNC(=O)C2c3ccccc3C(=O)N3CCc4ccccc4C23)o1 (configuration not stated),-4,-5,22*,2,0,1
CCN(CC)c1ccc(NC(=O)CSc2ccsc2[N+](=O)[O-])c(C)c1,-4,-2,-15,1,-1,17
O=C(c1cn(-c2ccccc2)nc1-c1cccs1)N1CCOCC1,3,-2,6,-1,3,0
Cc1cc(C)nc(N/N=C/C2=C(N3CCOCC3)C(=C\c3ccc(Cl)cc3)/CC2)n1,-6,-3,15,10,5,19
COCc1c(C(N)=O)nnn1-c1nonc1N,32*,1,-6,-1,4,-1
CCN(CC)C(=S)Sc1c(-c2ccccc2)c2cc(Cl)ccc2[nH]c1=O,-17,-3,10,24*,1,6
O=C(c1ccc(F)cc1)C1CCN(C(=O)c2ccncc2)CC1,80*,-6,-1,0,0,1
COc1cc(/C=C2\CC/C(=C\c3ccc(OCCO)c(OC)c3)C2=O)ccc1OCCO,-14,-2,22,-8,2,-3
O=C(CCS(=O)(=O)Cc1ccccc1)Nc1nc2c(s1)CCCC2,1,1,-6,2,33*,-2
